Sampled rows, rich in hits. Any-hit rate of the full collection: about 6%.
PLK1 PBD inh: inhibitors of human PLK1 polo-box domain binding; P53350; Plk1 PBD binding of FITC phosphopeptide, fluorescence polarization; Potency, µM, for inactives: max response, negative = inhibition, most hits filed as inhibitors; hit rate 2.8% among 360,000; also: series mostly up to about 57 µM; nearly all actives have a fitted effect of over 65% in size
VDR inhibitor: inhibitors of human vitamin D receptor; VDR-SRC2-3 peptide fluorescence polarization, 2 h; Potency, µM, for the others: max response, negative = inhibition, usual class: inhibitors; hit rate 0.93% among 400,000
Target sequence (P11473 whole entry, looked up): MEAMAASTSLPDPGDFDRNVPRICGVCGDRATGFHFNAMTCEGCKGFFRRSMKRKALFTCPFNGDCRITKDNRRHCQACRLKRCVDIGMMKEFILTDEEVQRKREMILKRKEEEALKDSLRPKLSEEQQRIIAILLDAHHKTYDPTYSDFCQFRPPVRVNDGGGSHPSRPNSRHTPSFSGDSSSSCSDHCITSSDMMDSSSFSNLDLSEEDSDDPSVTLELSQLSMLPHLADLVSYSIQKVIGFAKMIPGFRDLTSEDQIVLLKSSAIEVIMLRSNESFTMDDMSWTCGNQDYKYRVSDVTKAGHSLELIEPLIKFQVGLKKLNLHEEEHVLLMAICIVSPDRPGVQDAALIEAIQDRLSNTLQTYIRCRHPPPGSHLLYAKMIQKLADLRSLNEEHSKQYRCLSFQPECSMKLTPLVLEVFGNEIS
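Reagent solutions, kept cold and dark, are dispensed first; compounds are then pinned in at 23 nl, plates briefly spun, and incubated 2 h at ambient temperature. Inhibition of VDR–SRC2-3 peptide binding is read by fluorescence polarization.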
Tau fluor counter: counter-screen for tau fibril formation inhibitors | Potency, µM (series often up to 57.7 µM), without a hit: top-dose activity change, negative = decrease | hit rate 0.93% among 280,000 | tau K18 P301L Alexa594 fluorescence, heparin fibrillization | AID 1463; also: nearly all actives have a fitted effect of over 55% in size
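Human tau K18 P301L (15 uM unlabeled, 0.24 uM Alexa 594-labeled) in 100 mM sodium acetate pH 7 with 20 uM heparin, 6 hr at 37 C. ThT 30 uM added, 1 hr ambient; Alexa 594 FP and total fluorescence read at 555/632 nm.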
Sfp inh: Sfp phosphopantetheinyl transferase inhibition; Biochemical Sfp PPTase activity, qHTS; Potency, µM, for the others: largest response in the series, negative = inhibition, actives largely listed as inhibitors; hit rate 3.5% among 310,000; AID 1490;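 also: the enzyme is Sfp with the accession as filed and its product quenches rhodamine fluorescence; 0% = enzyme reaction without inhibitor and -100% = no enzyme wells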
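With Hepes-Na pH 7.6 buffer containing 10 mM MgCl2, Sfp (15 nM) modified BHQ-2-YbbR (12.5 uM) using rhodamine-CoA (5 uM). Two reads 30 minutes apart at 525/598 nm yielded each well's rate.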
Tau fibril ThT: blocks human tau fibril formation measured by thioflavin T. recombinant tau K18 P301L (four-repeat tau fragment), heparin-induced fibrillization, ThT fluorescence. Potency, µM (titrated, usually from 57.4 µM), for the others: top-dose activity, negative = inhibition, most hits filed as inhibitors. hit rate 2.1% among 270,000. AID 1460; also: nearly all actives have a fitted effect of over 55% in size
Target sequence (P10636 561-689 P618L limits assumed): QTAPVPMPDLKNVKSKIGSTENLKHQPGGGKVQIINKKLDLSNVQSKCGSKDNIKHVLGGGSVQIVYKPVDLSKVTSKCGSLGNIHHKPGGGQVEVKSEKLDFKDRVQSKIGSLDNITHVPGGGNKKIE
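Heparin-induced (20 uM) aggregation of recombinant human K18 P301L tau, 15 uM unlabeled with 0.24 uM labeled, pH 7 acetate buffer, 6 hr at 37 C with compound. Fibrils quantified by 30 uM ThT fluorescence after 1 hr ambient incubation.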
Tau FP inhib: blocks human tau fibril formation measured by polarization | P10636 | K18 P301L tau heparin fibrillization, Alexa594 FP, 6 h | Potency, µM (titrated, usually from 57.7 µM), without a hit: at the top dose activity, negative = inhibition, actives largely listed as inhibitors | hit rate 0.39% among 280,000; also: nearly all actives have a fitted effect of over 55% in size
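Human tau K18 […] P301L fragment, 15 uM unlabeled plus 0.24 uM Alexa 594-labeled tau (final), with compound and 20 uM heparin in 100 mM sodium acetate pH 7; 6 hr at 37 C, then Alexa 594 FP read.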
Starred values were filed as active, the others as inactive; [ ] = remark or other dose. Calls follow the shape of the dose curve; as a rule, active = well fitted curve in the direction sought with a large enough effect; inconclusive = small, poorly fitted or top-dose-only effect, or another doubt; inactive = no such curve, though single readings can be large; an effect the other way counts as inactive or inconclusive. Unless noted, % is scaled to controls: 0 for no effect and ±100 for the full control effect; potency is read from the fitted curve at half-maximal effect.

O=C(CNC(=O)c1ccccc1)OCCOc1cccc(Cl)c1 was read as PLK1 PBD inh 2% and VDR inhibitor 3%.
CC1CCc2ccccc2N1C(=O)c1cccs1 (stereo not drawn) was read as PLK1 PBD inh 21µM*, VDR inhibitor inconclusive, Tau fluor counter -5%, Sfp inh 19%, Tau fibril ThT 2% and Tau FP inhib -2%.
For CCOc1ccccc1NC(=O)Cn1ncc2c([nH]c3ccccc32)c1=O the results were VDR inhibitor -3%, Tau fluor counter -3%, Tau fibril ThT -5% and Tau FP inhib inconclusive.
CC(/C=N/n1c(-c2ccco2)n[nH]c1=S)=C\c1ccco1 was read as PLK1 PBD inh -29%, VDR inhibitor -6%, Tau fluor counter -24%, Sfp inh 45µM*, Tau fibril ThT inconclusive and Tau FP inhib 2%.
Screening CCC1S/C(=N/N=C/c2ccco2)N(Cc2ccc(F)cc2)C1=O (stereo not drawn) returned PLK1 PBD inh -17%, VDR inhibitor -9%, Tau fluor counter -19%, Sfp inh -21% and Tau FP inhib 1%.
O=C(NC(=S)Nc1ccc(N2CCOCC2)cc1)c1cccc(Cl)c1Cl was read as PLK1 PBD inh 0%, VDR inhibitor -6% and Sfp inh 9%.
For S=c1sc2ccccc2n1CCc1ccncc1 the results were PLK1 PBD inh 1% and VDR inhibitor -9%.
`O=C(Nc1ccc(N2CCCCC2)cc1)c1ccc([N+](=O)[O-])o1` gave PLK1 PBD inh -21%, VDR inhibitor 6% and Sfp inh 7%.
`C=CCSC1=N/C(=C\c2ccc(C(=O)O)cc2)C(=O)S1` gave PLK1 PBD inh -16%, VDR inhibitor 9%, Tau fluor counter -13%, Sfp inh 40µM*, Tau fibril ThT inconclusive and Tau FP inhib inconclusive.
`N#CCCSCc1ccc2oc(C(=O)O)cc2c1` gave PLK1 PBD inh -10%, VDR inhibitor -7%, Tau fluor counter 3%, Sfp inh 7%, Tau fibril ThT -1% and Tau FP inhib -2%.
For Cc1ccc(S(=O)(=O)N2[C@@H](c3cccc(Cl)c3)C(C(=O)O)=CC[C@H]2c2cccc(Cl)c2)cc1 the results were PLK1 PBD inh 27µM* and VDR inhibitor -18%.
Screening CC1=NN(c2ccccc2)C(=O)C1N=Nc1ccc(N)cc1 (stereo not drawn) returned PLK1 PBD inh 24µM*, VDR inhibitor -19%, Tau fluor counter 16µM*[quencher], Sfp inh -28%, Tau fibril ThT 11µM* and Tau FP inhib -11%.
Screening O=C(Nc1ccc(OCC(=O)N2CCC(Cc3ccccc3)CC2)cc1)c1ccco1 returned PLK1 PBD inh -1%, VDR inhibitor 11%, Tau fluor counter -20%, Sfp inh 89µM*, Tau fibril ThT inconclusive and Tau FP inhib -4%.
Screening O=C(NCc1ccco1)[C@@H]1CSC2c3ccccc3C(=O)N21 (stereo partly drawn) returned PLK1 PBD inh -27%, VDR inhibitor 13%, Tau fluor counter -3%, Sfp inh 35µM*, Tau fibril ThT -17% and Tau FP inhib -3%.
For Cc1n[nH]c(=S)n(NC(=O)/C=C/C(=O)Nn2c(=S)[nH]nc(C)c2=O)c1=O the results were PLK1 PBD inh -22%, VDR inhibitor -16%, Tau fluor counter -6%, Sfp inh inconclusive, Tau fibril ThT inconclusive and Tau FP inhib -7%.
For CCCCCC(O)C=CC1C(O)CC(O)C1CC=CCCCC(=O)O (stereo not drawn) the results were PLK1 PBD inh 1%.
For O=C(/C=C/c1ccco1)NCc1ccc(F)cc1 the results were PLK1 PBD inh inconclusive, VDR inhibitor 12%, Tau fluor counter -11%, Sfp inh 40µM*, Tau fibril ThT -10% and Tau FP inhib -8%.
Screening C=Cc1ccc(C2=CC(=O)C[C@H](c3ccc(OC)cc3)C2)cc1 returned PLK1 PBD inh -15% and VDR inhibitor inconclusive.
Brc1ccc(C2Nc3cccc4cccc(c34)N2)s1 was read as PLK1 PBD inh inconclusive, VDR inhibitor -26%, Tau fluor counter inconclusive, Sfp inh -18%, Tau fibril ThT 13µM* and Tau FP inhib inconclusive.
`C#CCOCCOCCOCCNc1nc(N2CCN(C(=O)[C@H](CCC(=O)O)n3cc([C@@H](N)CCCCN)nn3)CC2)nc(N2CCN(C(=O)[C@H](CCCCN)n3cc([C@@H](N)CC(N)=O)nn3)CC2)n1` gave PLK1 PBD inh 5% and VDR inhibitor 7%.
Screening CN(c1ccc(F)cc1)S(=O)(=O)N1CCCC(C(=O)NCCc2ccccc2)C1 (stereo not drawn) returned VDR inhibitor 11%, Tau fluor counter -10%, Tau fibril ThT -3% and Tau FP inhib 2%.
C=CCOn1c(=O)c(-c2ccc(OC)cc2)[n+]([O-])c2ccccc21 was read as PLK1 PBD inh 12µM*, VDR inhibitor -5%, Tau fluor counter -2%, Sfp inh -3%, Tau fibril ThT 5% and Tau FP inhib -7%.
`S=c1nc(Cc2ccccc2)[nH]c2ccccc12` gave PLK1 PBD inh -10%, VDR inhibitor -15% and Sfp inh 29%.
CCC(C(=O)N1CCN(c2ncccn2)CC1)c1ccccc1 (stereo not drawn) was read as PLK1 PBD inh 24µM*, VDR inhibitor -26%, Tau fluor counter 6%, Sfp inh 19% and Tau FP inhib -3%.
`CCN1CCc2nc(NC(=O)c3ccccc3)sc2C1` gave PLK1 PBD inh 0%, VDR inhibitor -4%, Tau fluor counter -4%, Sfp inh -9%, Tau fibril ThT -9% and Tau FP inhib -6%.
For NC(=O)c1cc(S(=O)(=O)NCCCc2ccccc2)cs1 the results were PLK1 PBD inh 27µM*, VDR inhibitor -23% and Sfp inh 11%.
Screening O=C(CSc1nccc(=O)[nH]1)N1CCN(c2ccccc2)CC1 returned PLK1 PBD inh 17µM*, VDR inhibitor inconclusive, Tau fluor counter -1%, Sfp inh -16%, Tau fibril ThT -9% and Tau FP inhib -2%.
Screening N#Cc1c(NC(=O)CCC(=O)O)sc2c1CCCC2 returned PLK1 PBD inh -16%, VDR inhibitor -1%, Tau fluor counter 1%, Sfp inh 0%, Tau fibril ThT 0% and Tau FP inhib 3%.
NC(=O)c1ccc2nc(-c3ccc(Oc4ccc(Cl)cc4)cc3)[nH]c2c1 was read as VDR inhibitor -2% and Sfp inh -16%.
